GLA inh pH 4.5: qHTS Assay for Inhibitors of Human alpha-Galactosidase at pH 4.5 | Alpha-galactosidase A (Homo sapiens), P06280 | purified enzyme, 4-MU-alpha-Gal fluorescence, pH 4.5 | activity change, negative = inhibition, % at 105 µM | 230,000 tested, under 10 active
HPGD inh: qHTS Assay for Inhibitors of HPGD (15-Hydroxyprostaglandin Dehydrogenase). 15-hydroxyprostaglandin dehydrogenase [NAD(+)] (Homo sapiens), P15428. AID 894, 2007. Potency, µM, most hits filed as inhibitors. purified HPGD, NADH fluorescence kinetic, PGE2 substrate. 150,000 compounds, 4.3% hits; active = well fitted inhibition curve with a large enough effect, not every such curve was filed as active; inconclusive = small, poorly fitted or top-dose-only effect, or another doubt; inactive = no such curve, though single readings can be large or run the other way
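NADH formation kinetics: reaction with 30 uM PGE2 and 1 mM NAD+ (final), 20 nM enzyme, Tris-HCl pH 8 with Tween 20, after 15 min compound preincubation at room temperature. Fluorescence change, last versus first of five reads.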
ALDH1A1 inh: qHTS Assay for Inhibitors of Aldehyde Dehydrogenase 1 (ALDH1A1). 220,000 compounds, 7.3% hits. Aldehyde dehydrogenase 1A1 (Homo sapiens), P00352. Potency, µM (series often up to 75.3 µM), usual class: inhibitors. Purified ALDH1A1, NADH fluorescence, propionaldehyde substrate; active = well fitted inhibition curve with a large enough effect, not every such curve was filed as active; inconclusive = small, poorly fitted or top-dose-only effect, or another doubt; inactive = no such curve, though single readings can be large or run the other way
aGal spleen mod: qHTS Assay for Inhibitors and Activators of Human alpha-Galactosidase From Spleen Homogenate; Alpha-galactosidase A (Homo sapiens), P06280; 240,000 compounds, 0.008% hits; Potency, µM (highest dose often 80 µM), usual class: inhibitors; human spleen homogenate, 4MU-alpha-Gal fluorescence, 40 min
Target sequence (P06280 32-429 limits assumed): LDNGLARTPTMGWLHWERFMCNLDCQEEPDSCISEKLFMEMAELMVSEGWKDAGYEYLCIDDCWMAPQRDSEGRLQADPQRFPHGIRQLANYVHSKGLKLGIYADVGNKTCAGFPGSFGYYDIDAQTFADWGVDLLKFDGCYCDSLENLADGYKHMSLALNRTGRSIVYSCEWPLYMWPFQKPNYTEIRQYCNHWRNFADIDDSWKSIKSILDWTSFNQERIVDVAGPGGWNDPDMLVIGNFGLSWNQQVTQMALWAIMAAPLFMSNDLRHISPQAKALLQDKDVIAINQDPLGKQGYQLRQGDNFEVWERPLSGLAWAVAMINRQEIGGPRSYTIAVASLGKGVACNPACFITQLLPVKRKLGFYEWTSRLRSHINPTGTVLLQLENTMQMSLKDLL
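Human spleen homogenate (1 ug) as enzyme source, 4-methylumbelliferyl-alpha-D-galactopyranoside 1 mM final, citrate/phosphate pH 5.0 with 0.01% Tween-20. Compounds 40 min at 37C, NaOH/glycine stop; fluorescence Ex 365/Em 440, Hill-fit AC50.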
PNC inhibitor: High Content Assay for Compounds that inhibit the Assembly of the Perinucleolar Compartment; PC3M PTB-GFP, PNC prevalence imaging, 16 h; stronger effect = lower value; activity change (PNC), negative = inhibition, % at 10 µM; 140,000 compounds, 3.1% hits;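 active = readout at or below -70, meaning at least 70% loss of cells showing the perinucleolar compartment, a nuclear body marking cancer cells; inconclusive = readout between -30 and a set limit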
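Read-out is percentage of cells bearing a perinucleolar compartment, from automated 20x imaging of fixed, Hoechst-stained PC3M PTB-GFP cells. Cells were seeded 4 h, then exposed 16 h to compound (23 nl of library stock) in duplicate plates.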
12-hLO inh: qHTS Assay for Inhibitors of 12-hLO (12-human lipoxygenase); 150,000 compounds, 0.12% hits; Polyunsaturated fatty acid lipoxygenase ALOX12 (Homo sapiens), P18054; Potency, µM (top dose mostly 57.1 µM), actives largely listed as inhibitors; purified 12-hLO, xylenol orange hydroperoxide absorbance; AID 1452, 2008; also: nearly all actives have a fitted effect of over 55% in size
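Hydroperoxide formation by human 12-lipoxygenase from 40 uM arachidonic acid was followed colorimetrically via ferric-xylenol orange complex, using the 573/405 nm absorbance ratio. Enzyme concentration was 150 nM, with 30 min reaction at room temperature.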
Numbers stand for hits; i = inactive; ? = inconclusive; nt = not tested or not shown; [ ] = dose if it differs, or a comment. Most compounds without a hit are left out; they make up all but 10% or so of the library. Unless noted, calls follow the shape of the dose curve; as a rule, active = well fitted curve in the direction sought with a large enough effect; inconclusive = small, poorly fitted or top-dose-only effect, or another doubt; inactive = no such curve, though single readings can be large; an effect the other way counts as inactive or inconclusive.

SMILES	GLA inh pH 4.5	HPGD inh	ALDH1A1 inh	aGal spleen mod	PNC inhibitor	12-hLO inh
COc1cc(Cl)cc(/C=N/NC(N)=O)c1O	i	nt	?	i	nt	nt
CCOC(=O)c1cnn(-c2ncnc3sc4c(c23)CCC4)c1N	i	7.9µM	i	i	i	i
CCCn1c(SCC(=O)OCc2ccccc2)nc2c1c(=O)n(C)c(=O)n2C	i	i	22.4µM	i	i	i
CCCC(=O)N=c1sc2c(OC)ccc(OC)c2n1C	i	nt	i	i	nt	nt
O=C(CCN1CCc2ccccc2C(c2ccccc2)C1)c1ccc2c(c1)OCCO2 (centres undefined)	i	i	0.14µM	i	i	i
CCOc1cc(/C=N/Nc2cccc(C(=O)O)c2)ccc1OC(=O)c1ccccc1	i	nt	40µM	i	nt	nt
COc1ccc(N2C(=O)CCC(C(=O)Nc3cccc(C)n3)C2c2ccc(OC)c(OC)c2)cc1 (centres undefined)	i	i	22µM	i	i	i
O=S(=O)(c1ccc(NC(=S)Nc2ccccc2)cc1)N1CCOCC1	i	i	20µM	i	i	i
C=C(C)C(=O)OCC(C)O (centres undefined)	nt	i	i	i	nt	i
Cc1cc(NC(=O)NC(C)(C(F)(F)F)C(F)(F)F)no1	i	nt	nt	i	nt	nt
CC(=O)N1CCc2cc(C(=O)CN3CCN(C(=O)c4ccco4)CC3)ccc21	i	i	11.2µM	i	?	i
Cc1cccc(C(=O)c2cnc3ccccc3c2-c2ccccc2)c1	i	?	13µM	i	i	i
O=C(c1ccc(F)cc1)N1CCN(c2cc(=O)[nH]nc2-c2ccccc2)CC1	i	i	i	i	i	i
Cc1ccc(-n2nnnc2-c2cccc(C)c2)cc1	i	nt	i	i	nt	nt
NC(=O)C1CCN(c2cc(Cl)nc(N)n2)CC1	i	nt	i	i	nt	nt
Cc1oc(-c2ccccc2Cl)nc1CSc1nc2c(c(=O)[nH]1)CCCC2	i	nt	nt	i	nt	nt
O=c1c(-c2ccco2)[n+]([O-])c2ccccc2n1OCc1ccccc1	i	?	22µM	i	i	i
COC(=O)CSc1nnc([C@H](Cc2ccccc2)NC(=O)OC(C)(C)C)o1	i	i	i	i	i	i
CCOc1ccc2nc3sc(C(=O)N4CCN(C)CC4)c(N)c3cc2c1	i	14.1µM	i	i	i	i
CC(C)C1C(c2ccccc2)NC(c2ccccc2)CC1(O)c1ccc(F)cc1 (centres undefined)	i	nt	nt	i	nt	nt
O=C(Nc1ccccc1NC(=O)c1csnn1)c1csnn1	i	nt	?	i	nt	nt
CCOC(=O)CN1C(=O)S/C(=C/c2ccc3c(c2)n(C)c(=O)n3C)C1=O	i	i	?	i	i	i
Cc1ccc(-n2ncc3c(N4CCC(C(N)=O)CC4)ncnc32)c(C)c1	i	i	i	i	i	i
COC(=O)C1=C(C)N(Cc2ccc(OC)cc2)C(=O)/C1=C\c1ccco1	i	nt	i	i	nt	nt
O=S(=O)(Nc1nc(CN2CCOCC2)nc2sc3c(c12)CCCC3)c1cc(F)ccc1F	i	i	14µM	i	i	i
O=C(CNC1CCCC1)Nc1ccc(N2CCCCCC2)cc1	i	nt	20µM	i	nt	nt
COc1ncc2nc(-c3cccs3)c(=O)n(CCc3ccccc3)c2n1	nt	nt	?	i	nt	nt
CCOC(=O)c1nc(N2CCN(C(=O)OCC)CC2)c2c3c(sc2n1)CCCC3	i	?	?	i	i	i
CCN1C(=S)SC(=O)C1=C1C=C(C)N(CCOC)C(C)=C1	i	i	6.3µM	i	i	i

Bioassay records from PubChem.
